Consider 14 compounds from PubChem BioAssay.

Assay [1] can be described thus: inhibitors of TNFa-induced NFkB p65 translocation, primary screen, imaging, HUVEC, MLSMR starter and 10KST1 sets (AID 438;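 active means inhibition above 20% together with a positive visual image hit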;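 further: compound added about 3h40 before a 20 min TNFalpha stimulation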;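 on inhibition: signal is the nuclear over cytoplasmic p65 intensity ratio per well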). The conditions noted are these: HUVEC TNFa-induced p65 nuclear translocation; cell count: measured here: nuclei count (cytotoxicity indicator), at 2.08 µM; inhibition: at 2 µM, stronger effect = higher value, 0% TNFa-plus-vehicle, 100% no-TNFa wells.
Assay [2] is described as follows: inhibitors of mutant huntingtin aggregation, primary screen, imaging, exon1htt(103Q)mCFP cells, high-content imaging (AID 483;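 active means visual image review flags a hit and inhibition of aggregation exceeds 20%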;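 further: compound exposure lasted 3 days before fixation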;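 on nuclei count: percent of the per-plate median nuclei count of sample wells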). The conditions noted are these: exon1htt(103Q)mCFP cell line, aggregate imaging, at 2 µM; inhibition of aggregation: stronger effect = higher value; nuclei count: measured here: cell count, toxicity.
A short description of assay [3]: inhibitors of E-selectin induction by TNFa, primary screen, imaging, HUVEC, immunofluorescence, MLSMR starter and 10KST1 sets (AID 487;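 active means visually confirmed hit in the image check and inhibition above 20%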;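 on inhibition: signal is fraction of cell area covered by stained E-selectin grains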;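 on nuclei count: 100% = median nuclei count of all wells on the same plate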). The conditions noted are these: HUVEC TNFalpha-induced E-selectin immunofluorescence imaging, at 2 µM; inhibition: stronger effect = higher value; nuclei count: measured here: cell number, toxicity.
Assay [4] has as its target Voltage-gated potassium channel subunit beta-2 (Rattus norvegicus) (UniProt P62483). Nature of the assay: KvBeta enzyme negative modulators, primary screen, biochemical, NADPH fluorescence (AID 622;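 active means fluorescence slope higher than the sample average by over 3 SD, cut at about -0.22 in these data, passing the limit was not always enough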;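 further: slope of raw intensity against log time taken from 70 to 1610 s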). The conditions noted are these: recombinant KvBeta, 4-cyanobenzaldehyde reduction, at 10 µM, stronger effect = higher value.
Assay [5] has the same target. Put plainly: KvBeta positive modulators, primary screen, biochemical, NADPH fluorescence (AID 623;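 active means NADPH fluorescence slope more negative than the mean of all samples by about 3 SD, 99.7% confidence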;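 further: fluorescence intensity change per second fitted from 20 to 320 s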). The conditions noted are these: Recombinant KvBeta, NADPH fluorescence decrease slope, 10 min; at 10 µM; stronger effect = lower value.
The target in assay [6] is Alpha-2C adrenergic receptor (Homo sapiens) (UniProt P18825). Put plainly: modulators of alpha2C/GIRK thallium flux, primary screen, cell-based, HEK293 alpha2C/GIRK1/2 (AID 624).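 Further: slope of fluorescence ratio to pre-addition baseline per second over 15 to 24 s.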 The conditions noted are these: thallium flux BTC fluorescence, at 10 µM, actives lie on both sides.
Chain of Alpha-2C adrenergic receptor (Homo sapiens) (P18825 whole entry, looked up): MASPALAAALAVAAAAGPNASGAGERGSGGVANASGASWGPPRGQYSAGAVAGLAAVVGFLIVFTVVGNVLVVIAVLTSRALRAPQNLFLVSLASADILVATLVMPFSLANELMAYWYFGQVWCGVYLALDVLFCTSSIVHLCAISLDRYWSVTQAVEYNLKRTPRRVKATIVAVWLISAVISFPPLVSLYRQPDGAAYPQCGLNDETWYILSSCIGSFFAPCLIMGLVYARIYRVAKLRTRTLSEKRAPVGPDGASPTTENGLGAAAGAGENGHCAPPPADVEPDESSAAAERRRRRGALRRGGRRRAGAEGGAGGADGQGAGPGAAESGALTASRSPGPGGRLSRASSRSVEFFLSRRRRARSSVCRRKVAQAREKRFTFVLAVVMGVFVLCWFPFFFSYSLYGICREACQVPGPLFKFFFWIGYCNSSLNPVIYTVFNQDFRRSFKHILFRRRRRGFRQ
Assay [7] in a line: inhibitors of Sendai virus-induced IRF3 signaling, primary screen, TLR/RLR signaling modifier project, cell-based, Sendai virus stimulus, luciferase, 10K MLSCN set (AID 602276;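 active means inhibition at or above 50% at 10 µM; inactive means inhibition below 50%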;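 further: firefly luciferase from ISG56 promoter only with Renilla not read in this screen; 0% = Sendai virus plus DMSO and 100% = medium plus DMSO without virus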). The conditions noted are these: HEK293 RL24 IRF3 luciferase reporter, at 10 µM, stronger effect = higher value. (In general: A reporter such as luciferase makes a cellular process visible.)
Assay [8] in a line: inhibitors of poly I:C-induced TLR3 signaling, primary screen, cell-based, poly I:C stimulus, luciferase, 10K MLSCN set (AID 602277;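 active means inhibition of the reporter signal at or above 50%; inactive means inhibition below 50%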). The conditions noted are these: HEK293-TLR3 RL24 IRF3 luciferase reporter, at 10 µM, stronger effect = higher value.

Structures are written as SMILES. Active and inactive are the calls of the source.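 How the source made its calls, unless noted: active means fluorescence slope after compound addition differing from the mean of all screened samples at 99.7% confidence, in either direction; inactive means the rest.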

Chain of Voltage-gated potassium channel subunit beta-2 (Rattus norvegicus) (P62483 whole entry, looked up): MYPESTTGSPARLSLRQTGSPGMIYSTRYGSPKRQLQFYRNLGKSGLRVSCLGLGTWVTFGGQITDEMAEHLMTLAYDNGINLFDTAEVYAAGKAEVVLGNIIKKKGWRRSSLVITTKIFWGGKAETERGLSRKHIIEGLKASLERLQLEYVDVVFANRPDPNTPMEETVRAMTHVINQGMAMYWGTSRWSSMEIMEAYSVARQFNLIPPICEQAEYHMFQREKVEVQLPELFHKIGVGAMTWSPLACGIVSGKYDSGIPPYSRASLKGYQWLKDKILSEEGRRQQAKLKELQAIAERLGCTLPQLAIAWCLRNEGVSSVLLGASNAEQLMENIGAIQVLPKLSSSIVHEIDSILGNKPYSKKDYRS

In the case of `CCc1cc2c(CN3CCN(CCO)CC3)cc(=O)oc2cc1O`, in assay [1], the cell count stood at 396. Also, the inhibition (commonly the drop in the measured response relative to a control, in per cent) in assay [1] is 1.3% (inactive); in assay [3], -34.5% (inactive); in assay [7], 17.8% (inactive); in assay [8], 27% (inactive). Also, the inhibition of aggregation in assay [2] was -12.5% (inactive). Moreover, the nuclei count in assay [2] was found to be 102%; in assay [3], 60.8%. Besides, the fluorescence slope in assay [4] is -0.0121 (active). Besides, in assay [5], the NADPH fluorescence slope was 1.7e-06 (inactive). Besides, in assay [6], the slope is 0.00408 (inactive).
As to `Cn1c(SCC(=O)Nc2cccc3ccccc23)nc(O)cc1=O`, the cell count in assay [1] turned out to be 548. The inhibition was -0.9% (inactive) in assay [1], 17.2% (inactive) in assay [3], 11.6% (inactive) in assay [7] and 15.1% (inactive) in assay [8]. In assay [2], the inhibition of aggregation is -2.1% (inactive). Moreover, the nuclei count stood at 113% in assay [2] and 120% in assay [3]. For the same compound, the fluorescence slope in assay [4] was -0.42 (inactive). Also, the NADPH fluorescence slope in assay [5] is -4.6e-05 (inactive). For the same compound, the slope in assay [6] was 0.00441 (inactive).
With `COc1cccc(CNC(=O)CCS(=O)(=O)c2cccc3nsnc23)c1`, in assay [1], the cell count worked out at 667. Besides, the inhibition in assay [1] was -6.5% (inactive); in assay [3], 8.1% (inactive); in assay [7] it was 13.8% (inactive); in assay [8] it was 24.3% (inactive). Further, the inhibition of aggregation in assay [2] is -34.5% (inactive). The nuclei count in assay [2] is 112%; in assay [3] it was 109%. Moreover, the fluorescence slope in assay [4] is -0.513 (inactive). Further, the NADPH fluorescence slope in assay [5] is -3.9e-05 (inactive). For the same compound, in assay [6], the slope is 0.00504 (inactive).
On to `COc1cccc(-c2nnn(CC(=O)O)n2)c1`, for which the cell count in assay [1] was 472. The inhibition in assay [1] was -5.1% (inactive); in assay [3] it was -118% (inactive); in assay [7], 6.2% (inactive); in assay [8], 43.8% (inactive). The inhibition of aggregation in assay [2] was -19.3% (inactive). Further, the nuclei count in assay [2] stood at 90.3%; in assay [3], 233%. Moreover, the fluorescence slope in assay [4] is -0.468 (inactive). The NADPH fluorescence slope in assay [5] is 2.6e-06 (inactive). In addition, in assay [6], the slope was 0.00693 (inactive).
Regarding `COCCOC(=O)/C=C1/NC(=O)CS1`, the cell count in assay [1] amounted to 669. Further, the inhibition in assay [1] is 5.3% (inactive); in assay [3], 45.1% (inactive); in assay [7], 15.1% (inactive); in assay [8], 21.6% (inactive). Also, the inhibition of aggregation in assay [2] is 9.1% (inactive). The figures for the nuclei count in assay [2] and in assay [3] were 100% and 98.3%, respectively. Moreover, the fluorescence slope in assay [4] is -0.606 (inactive). Moreover, in assay [5], the NADPH fluorescence slope is -1.8e-05 (inactive). Besides, the slope in assay [6] was 0.00397 (inactive).
Turning to `c1ccc(N2CCN(Cc3ccnc4ccccc34)CC2)cc1`, the cell count in assay [1] worked out at 424. Moreover, the inhibition is 5.4% (inactive) in assay [1], 43.4% (inactive) in assay [3], -12.4% (inactive) in assay [7] and -22.2% (inactive) in assay [8]. In assay [2], the inhibition of aggregation is 10.4% (inactive). Besides, the nuclei count in assay [2] was found to be 83.9%; in assay [3] it was 102%. Moreover, the fluorescence slope in assay [4] is -0.477 (inactive). In addition, the NADPH fluorescence slope in assay [5] is -3.9e-05 (inactive). Besides, in assay [6], the slope is 0.0043 (inactive).
Consider `CCOc1ccc(C2C(C#N)=C(N)Oc3cc(C)n(CCN(C)C)c(=O)c32)cc1OCC` (centres undefined), for which the cell count in assay [1] is 587. Besides, the inhibition was -7.4% (inactive) in assay [1], 11.8% (inactive) in assay [3], 14.3% (inactive) in assay [7] and 38.2% (inactive) in assay [8]. Moreover, the inhibition of aggregation in assay [2] was 1.7% (inactive). Besides, the nuclei count in assay [2] was found to be 98.3%; in assay [3], 93.1%. In addition, the fluorescence slope in assay [4] is -0.588 (inactive). The NADPH fluorescence slope in assay [5] is -4.4e-05 (inactive). Moreover, the slope in assay [6] is 0.00685 (inactive).
Take `Cc1cccc(NC(=O)Nc2cccc(C#N)c2)n1`: in assay [1], the cell count came to 907. Besides, the inhibition in assay [1] is -1.7% (inactive); in assay [3], -77.1% (inactive); in assay [7], -22.3% (inactive); in assay [8] it was -135% (inactive). Also, the inhibition of aggregation in assay [2] is 10.2% (inactive). Moreover, the nuclei count in assay [2] is 112%; in assay [3] it was 121%. In assay [4], the fluorescence slope was -0.567 (inactive). Moreover, in assay [5], the NADPH fluorescence slope is -3.2e-05 (inactive). Moreover, the slope in assay [6] was 0.00605 (inactive).
Regarding `COc1ccc(C(=O)Nc2ccc(S(=O)(=O)NC(C)=O)cc2)cc1`, the cell count in assay [1] came out at 568. Moreover, the inhibition in assay [1] is 2.4% (inactive); in assay [3], 9.3% (inactive); in assay [7], 10.3% (inactive); in assay [8], 6.87% (inactive). For the same compound, the inhibition of aggregation in assay [2] was 21.1% (inactive). In addition, the nuclei count in assay [2] was 92.1%; in assay [3] it was 107%. Also, in assay [4], the fluorescence slope is -0.494 (inactive). Besides, in assay [5], the NADPH fluorescence slope is -2.4e-05 (inactive). For the same compound, the slope in assay [6] is 0.00509 (inactive).
Turning to `COc1ccc(-c2cc3c(=O)n(CC(=O)NC4CCN(Cc5ccccc5)CC4)ncn3n2)cc1`, the cell count in assay [1] came to 296. Further, the inhibition is 2.8% (inactive) in assay [1], 2.5% (inactive) in assay [3], -14.7% (inactive) in assay [7] and -13.3% (inactive) in assay [8]. The inhibition of aggregation in assay [2] was 0.5% (inactive). Besides, the nuclei count in assay [2] came to 91.9%; in assay [3], 90.8%. Further, in assay [4], the fluorescence slope is -0.404 (inactive). The NADPH fluorescence slope in assay [5] is -4.1e-05 (inactive). In addition, the slope in assay [6] was 0.00479 (inactive).
`Cc1ccc2c(c1)C1CCCC3C1N2CC(=O)N3Cc1ccccc1` (centres undefined): in assay [1], the cell count is 331. In addition, the inhibition is -7.1% (inactive) in assay [1], -136% (inactive) in assay [3], 7.59% (inactive) in assay [7] and -11.1% (inactive) in assay [8]. In addition, in assay [2], the inhibition of aggregation was -7.3% (inactive). Further, the results for the nuclei count in assay [2] and in assay [3] were 81.8% and 131%, respectively. For the same compound, the fluorescence slope in assay [4] was -0.498 (inactive). Also, in assay [5], the NADPH fluorescence slope is -3.8e-05 (inactive). Also, the slope in assay [6] was 0.00336 (inactive).
On to `COCCCNC(=O)CCn1c(=O)c2ccccc2n(CC(=O)Nc2ccc(C)cc2C)c1=O`, for which, in assay [1], the cell count was determined as 689. The inhibition in assay [1] is -7.3% (inactive); in assay [3], -48.2% (inactive); in assay [7], 8.73% (inactive); in assay [8], 19% (inactive). Besides, the inhibition of aggregation in assay [2] was -6.5% (inactive). The nuclei count in assay [2] is 102%; in assay [3], 111%. In assay [4], the fluorescence slope was -0.502 (inactive). In addition, the NADPH fluorescence slope in assay [5] was -1.8e-05 (inactive). For the same compound, the slope in assay [6] was 0.00709 (inactive).
In the case of `O=C(CN1CCC(c2nc3ccccc3s2)CC1)NCc1cccs1`, the cell count in assay [1] worked out at 699. Also, the inhibition in assay [1] was -1% (inactive); in assay [3], -4.6% (inactive); in assay [7], -1.46% (inactive); in assay [8], -58.5% (inactive). Also, the inhibition of aggregation in assay [2] was 12.8% (inactive). Besides, the figures for the nuclei count in assay [2] and in assay [3] were 87.9% and 103%, respectively. Moreover, the fluorescence slope in assay [4] is -0.604 (inactive). In assay [5], the NADPH fluorescence slope is -3.9e-05 (inactive). Also, the slope in assay [6] is 0.00309 (inactive).
For the compound `Cc1onc(-c2c(Cl)cccc2Cl)c1C(N)=O`, the cell count in assay [1] worked out at 406. Also, the inhibition in assay [1] is 6.3% (inactive); in assay [3], -52% (inactive); in assay [7], -11.6% (inactive); in assay [8], 7.29% (inactive). The inhibition of aggregation in assay [2] is -2.8% (inactive). The nuclei count is 98.3% in assay [2] and 98.7% in assay [3]. The fluorescence slope in assay [4] was -0.5 (inactive). The NADPH fluorescence slope in assay [5] is 2.7e-05 (inactive). Also, the slope in assay [6] is 0.00603 (inactive).
